For 17 compounds, inhibition results are on record in ChEMBL document CHEMBL1961873, “Compounds: GSK PKIS; Assays: Nanosyn kinase panel” (2012).

Assay [1] addresses Serine/threonine-protein kinase MARK2 (Homo sapiens) (UniProt Q7KZI7). Particulars: at 1 µM.
Assay [2] has as its target PAS domain-containing serine/threonine-protein kinase (Homo sapiens) (UniProt Q96RG2). Particulars: at 0.1 µM.
Assay [3] shares this target. Particulars: at 1 µM.
The target in assay [4] is Phosphorylase b kinase gamma catalytic chain, skeletal muscle/heart isoform (Homo sapiens) (UniProt Q16816). Particulars: at 0.1 µM.
Assay [5] has the same target. Particulars: at 1 µM.
Assay [6] deals with T1, Phosphorylase b kinase gamma catalytic chain, liver/testis isoform (Homo sapiens) (UniProt P15735).
T1 sequence (whole entry): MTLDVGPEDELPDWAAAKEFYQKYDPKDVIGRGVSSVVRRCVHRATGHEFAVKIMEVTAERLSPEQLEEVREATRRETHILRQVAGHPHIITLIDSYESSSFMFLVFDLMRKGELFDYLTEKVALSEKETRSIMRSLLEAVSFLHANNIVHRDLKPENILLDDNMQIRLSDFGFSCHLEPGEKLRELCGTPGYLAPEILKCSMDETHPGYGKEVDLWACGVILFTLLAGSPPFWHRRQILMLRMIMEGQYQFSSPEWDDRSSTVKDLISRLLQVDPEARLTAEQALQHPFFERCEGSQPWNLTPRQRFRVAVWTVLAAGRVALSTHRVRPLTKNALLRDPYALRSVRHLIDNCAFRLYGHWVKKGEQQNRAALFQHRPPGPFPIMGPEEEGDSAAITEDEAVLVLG
Conditions: at 0.1 µM.

The target in assay [7] is T1, Phosphorylase b kinase gamma catalytic chain, liver/testis isoform (Homo sapiens). Conditions: at 1 µM.
For assay [8], the target named is Serine/threonine-protein kinase pim-1 (Homo sapiens) (UniProt P11309). Conditions: at 0.1 µM.
Assay [9] has the same target. Particulars: at 1 µM.
Assay [10] addresses Serine/threonine-protein kinase pim-2 (Homo sapiens) (UniProt Q9P1W9). Particulars: at 0.1 µM.

Chain of Phosphorylase b kinase gamma catalytic chain, skeletal muscle/heart isoform (Homo sapiens) (Q16816 whole entry, looked up, canonical isoform): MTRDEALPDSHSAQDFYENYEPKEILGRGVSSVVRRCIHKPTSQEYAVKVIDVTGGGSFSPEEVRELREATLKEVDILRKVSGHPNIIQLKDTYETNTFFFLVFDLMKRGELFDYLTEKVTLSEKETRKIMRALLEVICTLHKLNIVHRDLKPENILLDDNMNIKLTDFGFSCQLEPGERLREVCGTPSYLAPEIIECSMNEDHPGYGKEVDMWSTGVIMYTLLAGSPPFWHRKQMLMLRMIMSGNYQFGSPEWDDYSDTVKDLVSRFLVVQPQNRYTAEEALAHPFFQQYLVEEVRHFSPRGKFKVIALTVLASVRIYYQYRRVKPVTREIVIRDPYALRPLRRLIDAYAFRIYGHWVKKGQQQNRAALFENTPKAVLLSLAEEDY
Chain of Serine/threonine-protein kinase pim-2 (Homo sapiens) (Q9P1W9 whole entry, looked up): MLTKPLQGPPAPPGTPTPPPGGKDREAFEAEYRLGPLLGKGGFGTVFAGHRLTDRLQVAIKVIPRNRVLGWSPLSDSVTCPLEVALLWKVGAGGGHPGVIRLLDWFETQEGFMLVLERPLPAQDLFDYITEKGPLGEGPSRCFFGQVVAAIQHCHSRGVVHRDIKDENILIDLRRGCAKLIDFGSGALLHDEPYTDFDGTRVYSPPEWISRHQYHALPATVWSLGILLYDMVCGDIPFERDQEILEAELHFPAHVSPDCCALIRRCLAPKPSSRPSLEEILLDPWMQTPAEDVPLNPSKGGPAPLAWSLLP
Chain of PAS domain-containing serine/threonine-protein kinase (Homo sapiens) (Q96RG2 whole entry, the tested form may be a part): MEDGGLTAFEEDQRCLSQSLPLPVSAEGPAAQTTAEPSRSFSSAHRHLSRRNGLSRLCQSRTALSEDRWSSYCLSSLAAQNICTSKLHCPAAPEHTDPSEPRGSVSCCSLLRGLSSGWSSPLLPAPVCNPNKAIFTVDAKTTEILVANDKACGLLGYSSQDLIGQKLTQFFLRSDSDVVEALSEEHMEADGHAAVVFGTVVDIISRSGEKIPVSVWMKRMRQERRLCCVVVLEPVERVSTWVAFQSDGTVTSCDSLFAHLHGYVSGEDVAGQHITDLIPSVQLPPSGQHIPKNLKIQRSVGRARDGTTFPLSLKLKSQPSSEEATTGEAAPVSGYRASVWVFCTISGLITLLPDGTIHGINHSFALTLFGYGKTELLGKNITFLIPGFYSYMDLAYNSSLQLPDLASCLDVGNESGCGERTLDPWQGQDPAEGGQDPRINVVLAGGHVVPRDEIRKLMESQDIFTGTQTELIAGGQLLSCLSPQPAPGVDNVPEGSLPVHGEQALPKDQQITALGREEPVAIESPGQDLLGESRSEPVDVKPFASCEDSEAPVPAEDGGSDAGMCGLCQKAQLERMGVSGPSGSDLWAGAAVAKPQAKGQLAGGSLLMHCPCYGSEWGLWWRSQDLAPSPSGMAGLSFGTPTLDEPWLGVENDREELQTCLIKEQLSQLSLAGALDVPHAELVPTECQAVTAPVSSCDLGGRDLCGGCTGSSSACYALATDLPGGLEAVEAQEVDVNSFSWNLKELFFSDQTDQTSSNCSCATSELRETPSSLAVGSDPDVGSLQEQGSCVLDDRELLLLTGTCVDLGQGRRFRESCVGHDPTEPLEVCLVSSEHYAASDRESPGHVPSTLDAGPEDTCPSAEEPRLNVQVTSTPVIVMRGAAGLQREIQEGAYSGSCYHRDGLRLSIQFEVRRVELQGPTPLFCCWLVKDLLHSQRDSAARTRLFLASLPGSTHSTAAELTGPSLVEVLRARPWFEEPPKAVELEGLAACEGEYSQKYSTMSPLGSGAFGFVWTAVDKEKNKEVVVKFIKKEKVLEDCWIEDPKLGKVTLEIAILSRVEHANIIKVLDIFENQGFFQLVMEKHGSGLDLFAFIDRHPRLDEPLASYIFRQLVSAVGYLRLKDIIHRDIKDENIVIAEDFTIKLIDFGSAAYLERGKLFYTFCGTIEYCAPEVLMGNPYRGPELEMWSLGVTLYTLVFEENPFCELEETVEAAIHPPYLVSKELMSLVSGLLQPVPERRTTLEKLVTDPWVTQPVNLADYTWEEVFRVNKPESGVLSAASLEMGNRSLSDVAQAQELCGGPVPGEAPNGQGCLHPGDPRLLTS
Chain of Serine/threonine-protein kinase pim-1 (Homo sapiens) (P11309 whole entry, looked up): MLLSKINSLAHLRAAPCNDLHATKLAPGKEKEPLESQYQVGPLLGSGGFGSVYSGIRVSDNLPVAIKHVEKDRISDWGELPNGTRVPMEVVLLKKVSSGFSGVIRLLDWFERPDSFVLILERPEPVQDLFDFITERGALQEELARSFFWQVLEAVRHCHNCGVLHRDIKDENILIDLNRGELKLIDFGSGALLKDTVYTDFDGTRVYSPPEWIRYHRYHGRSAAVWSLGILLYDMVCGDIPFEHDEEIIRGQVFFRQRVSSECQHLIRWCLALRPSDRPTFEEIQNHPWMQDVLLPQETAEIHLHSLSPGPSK
Chain of Serine/threonine-protein kinase MARK2 (Homo sapiens) (Q7KZI7 whole entry, the tested form may be a part): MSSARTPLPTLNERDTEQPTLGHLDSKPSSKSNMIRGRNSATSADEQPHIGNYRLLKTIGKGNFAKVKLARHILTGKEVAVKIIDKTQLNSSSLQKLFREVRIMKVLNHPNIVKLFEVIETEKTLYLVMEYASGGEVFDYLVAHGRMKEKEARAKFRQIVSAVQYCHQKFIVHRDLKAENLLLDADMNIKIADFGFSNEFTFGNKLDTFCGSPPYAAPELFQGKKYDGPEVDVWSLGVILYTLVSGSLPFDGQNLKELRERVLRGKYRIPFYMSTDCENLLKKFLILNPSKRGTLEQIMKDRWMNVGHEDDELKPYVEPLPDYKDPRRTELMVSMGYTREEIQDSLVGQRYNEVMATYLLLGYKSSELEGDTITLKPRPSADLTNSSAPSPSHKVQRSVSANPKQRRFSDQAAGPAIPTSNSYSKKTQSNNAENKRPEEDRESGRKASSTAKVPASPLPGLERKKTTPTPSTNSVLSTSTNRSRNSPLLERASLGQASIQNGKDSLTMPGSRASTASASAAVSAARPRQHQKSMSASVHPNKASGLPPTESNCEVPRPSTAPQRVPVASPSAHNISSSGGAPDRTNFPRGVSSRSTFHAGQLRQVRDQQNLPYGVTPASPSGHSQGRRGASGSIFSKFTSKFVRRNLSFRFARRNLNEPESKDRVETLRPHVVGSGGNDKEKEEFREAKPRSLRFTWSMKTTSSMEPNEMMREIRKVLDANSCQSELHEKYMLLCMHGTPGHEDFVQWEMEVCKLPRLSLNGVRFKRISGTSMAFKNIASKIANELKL

As to `CCS(=O)(=O)c1ccc(OC)c(Nc2ncc(-c3ccccc3Cl)o2)c1`, the inhibition is -0.17% in assay [1]; 1.42% in assay [2]; 0.93% in [3]; 1.33% in [4]; 1.36% in assay [5]; 1.67% in assay [6]. Moreover, the inhibition in [7] was 0.7%; in assay [8], -0.02%; in assay [9], 1.67%; in [10] it was -0.56%.

Turning to `CCc1ccc(Oc2nccc(-c3c(-c4ccc(F)cc4)ncn3C3CCNCC3)n2)cc1`, the inhibition is 4.62% in assay [1]; -0.7% in assay [2]; 0.69% in assay [3]; 1.39% in [4]; 2.98% in assay [5]; 5.05% in assay [6]. Also, the inhibition in assay [7] came out at 5.44%; in [8], 2.14%; in assay [9] it was 1.74%; in [10] it was 0.08%.

Take `CN(c1ccc(NC(=O)Nc2c(Cl)cccc2Cl)cc1)c1ccnc(Nc2cccc(CS(C)(=O)=O)c2)n1`: the inhibition in [1] was 2.99%; in [2], 0.68%; in [3], 2.77%; in [4], 2.51%; in [5] it was 8.06%; in [6], 2.8%. The inhibition is 6.5% in assay [7], -0.26% in assay [8], 0.34% in assay [9] and 0.03% in [10].

With `O=C(Nc1n[nH]c2nc(-c3ccc(O)cc3)c(Br)cc12)C1CC1`, the inhibition in [1] came out at 5.24%; in [2] it was 0.21%; in assay [3], 0.71%; in assay [4] it was 7.64%; in assay [5], 10.7%; in assay [6], 6.68%. For the same compound, the inhibition is 7.34% in assay [7], 19.7% in [8], 65.5% in assay [9] and 45.5% in assay [10].

`O=C(Nc1n[nH]c2cc(-c3ccccc3)ccc12)C1CC1`: the inhibition was 3.6% in assay [1]; 0.21% in [2]; -1.15% in assay [3]; 8.27% in [4]; 7.18% in assay [5]; 5.27% in assay [6]. For the same compound, the inhibition in assay [7] was 4.5%; in [8] it was 1.3%; in assay [9], 0.46%; in assay [10] it was 0.26%.

As to `CN(C)CCOc1ccc(-c2cc(-c3ccc4c(c3)CCC4=NO)c(-c3ccncc3)o2)cc1`, the inhibition was 0.33% in assay [1]; 1.53% in [2]; 1.21% in assay [3]; 1.83% in [4]; 5.45% in [5]; -1.99% in assay [6]. Also, the inhibition in assay [7] was -1.19%; in [8], 0.55%; in assay [9] it was 0.18%; in assay [10] it was -0.09%.

Consider `O=C(NCC1CC1)c1ccc(-c2cccc(C(=O)NC3CC3)c2)cc1`, for which the inhibition in assay [1] was 1.08%; in [2], 0.62%; in [3], -1.02%; in assay [4] it was 1.06%; in assay [5] it was -2.22%; in assay [6], 2.3%. In addition, the inhibition was -1.04% in assay [7], 0.15% in [8], 0.34% in assay [9] and 0.75% in [10].

As to `NS(=O)(=O)c1ccc(N/N=C2\C(=O)Nc3ccc(C(=O)NCCCn4ccnc4)cc32)cc1`, the inhibition in assay [1] worked out at 9.93%; in assay [2] it was 0.17%; in [3] it was 2.55%; in assay [4], 9.94%; in [5], 25.8%; in assay [6] it was 3.91%. For the same compound, the inhibition in assay [7] was determined as 10%; in assay [8], 2.53%; in assay [9], 15.6%; in assay [10] it was 0.82%.

With `COc1ccc(C2=C(N3CCc4ccccc43)C(=O)NC2=O)cc1`, the inhibition in [1] is 1.74%; in assay [2] it was 0.07%; in [3] it was -0.29%; in assay [4], 3.26%; in assay [5], 6.35%; in assay [6], 7.25%. The inhibition in assay [7] was determined as 4.69%; in assay [8] it was 0.52%; in assay [9], 4.09%; in [10], 0.18%.

For `COc1cc(Nc2ncc3c(C)nc(-c4cccc(Oc5ccccc5)c4)n3n2)cc(OC)c1OC`, the inhibition in assay [1] was 5.64%; in assay [2], 0.54%; in assay [3], -0.72%; in assay [4] it was -0.01%; in assay [5], 5.67%; in [6], 2.66%. The inhibition in assay [7] is -0.4%; in assay [8] it was 0.91%; in [9] it was 1.16%; in [10], 0.23%.

Consider `COc1cc(N2CCN(C(C)C)CC2)ccc1Nc1nc(Nc2ccc(F)cc2C(=O)NC[C@@H](O)CO)c2cc[nH]c2n1`, for which the inhibition in assay [1] was 1.35%; in [2] it was -0.25%; in assay [3] it was 0.96%; in assay [4], 21%; in [5] it was 62%; in [6] it was 6.76%. In addition, the inhibition in assay [7] is 21.1%; in assay [8], -0.41%; in assay [9], 1.79%; in assay [10] it was -3.35%.

Turning to `COc1cc2ncn(-c3cc(OCc4cccs4)c(C(N)=O)s3)c2cc1OC`, the inhibition in assay [1] turned out to be 2.32%; in assay [2], 2.13%; in [3] it was 6.7%; in assay [4], 3.47%; in [5], 6.14%; in [6], 3.82%. For the same compound, the inhibition was 10.1% in [7], 0.81% in [8], 2.01% in [9] and -2.64% in assay [10].

As to `CCc1nccc2c1nc(-c1nonc1N)n2CC`, the inhibition in assay [1] was 1.67%; in assay [2], 0.71%; in assay [3], 0.86%; in assay [4] it was 3.65%; in [5], 1.98%; in assay [6], -0.2%. Moreover, the inhibition in assay [7] was -2.03%; in [8] it was 0.32%; in assay [9], 1.23%; in assay [10], 0.4%.

`Cc1ccc(C(=O)NC2CCC2)cc1-c1ccc(C(=O)NCC2CC2)cc1`: the inhibition in assay [1] was 0.79%; in [2], 0.3%; in [3], -1.21%; in [4], 2.32%; in [5], 2.85%; in assay [6] it was 3.61%. Moreover, the inhibition in assay [7] is 2%; in assay [8] it was 0.78%; in assay [9], 1.55%; in assay [10] it was -0.51%.

`CCN(CC)Cc1ccc(Nc2nccc(-c3cnn4ncccc34)n2)cc1`: the inhibition is 16.2% in assay [1]; -0.55% in assay [2]; -0.46% in assay [3]; 6.04% in assay [4]; 28.2% in assay [5]; 5.93% in assay [6]. For the same compound, the inhibition in [7] was 15.3%; in [8] it was 2.49%; in assay [9], 23%; in assay [10], -3.66%.

For `CN(C)c1ccc2c(c1)/C(=C/Nc1ccc(S(N)(=O)=O)cc1)C(=O)N2`, the inhibition in assay [1] was 18.6%; in [2] it was -0.32%; in assay [3] it was -0.69%; in [4], 15.3%; in [5] it was 49.3%; in [6], 2.06%. Also, the inhibition in assay [7] was found to be 13.8%; in [8], 1.26%; in assay [9], 1.23%; in assay [10] it was 0.23%.

For `Fc1ccc(-c2ncn(CCCN3CCOCC3)c2-c2ccncc2)cc1`, the inhibition is 2.44% in assay [1]; 0.57% in assay [2]; 0.36% in [3]; 1.86% in assay [4]; 2.09% in assay [5]; -0.42% in assay [6]. The inhibition is -2.63% in [7], -0.06% in assay [8], -0.27% in assay [9] and 0.24% in [10].
